This excerpt belongs to a sample that is enriched for hits.
ID4 binder: binds human ID4 protein on microarray; P47928; small molecule microarray, Flag-ID4 binding, fluorescence F/B; calls only; 1.2% of 31,000 active; call rule not given here;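 also: a binder raises fluorescence above local background on the spot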
Target sequence (P47928 whole entry, looked up): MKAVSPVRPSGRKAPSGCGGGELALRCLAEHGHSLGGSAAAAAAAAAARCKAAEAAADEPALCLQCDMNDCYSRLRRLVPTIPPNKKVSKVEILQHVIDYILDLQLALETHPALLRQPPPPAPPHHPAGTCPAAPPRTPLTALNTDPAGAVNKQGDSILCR
Calls only; 0 = inactive; + = active, no number.

SMILES | ID4 binder
CC(C)(C)NS(=O)(=O)c1ccc(OCC(=O)N2CCOCC2)cc1 | 0
O=C(CCSc1nnc(-c2ccccc2)o1)Nc1ccc(F)cc1 | 0
CN(CC(=O)Nc1ccc(Cl)cc1)S(=O)(=O)c1ccccc1 | 0
C[C@H](CO)N1C[C@H](C)[C@@H](CN(C)Cc2ccccc2)Oc2ccc(NS(C)(=O)=O)cc2C1=O | +
OCCN1CCN(CC(O)COc2ccc3c(c2)CCC3)CC1 (stereo unspecified) | 0
Cc1ccc2c(C(=O)Nc3sc4c(c3C(N)=O)CCCCC4)cc(-c3ccccn3)nc2c1C | +
CCCNC(=O)N(C)C[C@H]1Oc2ncc(-c3ccncc3)cc2C(=O)N([C@@H](C)CO)C[C@H]1C | 0
CCCCCCNC(=O)Nc1ccc(S(=O)(=O)Nc2ccc(CCNCC(O)COc3ccc(O)cc3)cc2)cc1 (stereo unspecified) | 0
CCCN(C)C[C@H]1OCc2cn(nn2)CCCC(=O)N([C@H](C)CO)C[C@H]1C | +
Cc1ccc(-c2cnc3c(c2)C(=O)N([C@H](C)CO)C[C@@H](C)[C@@H](CN(C)C)O3)cc1 | 0
Cc1c(NC(=O)CN(c2cccc(F)c2)S(C)(=O)=O)c(=O)n(-c2ccccc2)n1C | 0
CNC[C@H]1Oc2cc(Br)ccc2S(=O)(=O)N([C@H](C)CO)C[C@H]1C | +
COc1ccc(C)cc1S(=O)(=O)N(C)CC(=O)O | 0
O=C(CSc1nc(-c2ccccc2)cc(=O)[nH]1)NCC1CCCO1 (stereo unspecified) | +
CCn1c(SCC(=O)Nc2ccc(C)c(F)c2)nnc1-c1cccc(Cl)c1 | 0
Cc1ccc(N(CC(N)=O)S(=O)(=O)c2ccc(F)cc2)cc1 | 0
O=c1c(-c2ccccc2)[n+]([O-])c2ccccc2n1OCc1ccccc1 | 0
O=C(NCCNC(=O)c1ccco1)c1ccco1 | 0
O=C(CSc1nc2sc3c(c2c(=O)n1-c1ccccc1)CCC3)N1CCC(c2noc3ccc(F)cc23)CC1 | 0
Cc1cc(C(=O)O)ccc1NC(=O)C1CC=CCC1C(=O)O (stereo unspecified) | 0
COc1nnc(-c2ccc(N3CCOCC3)c(NC(=O)COc3ccc(C)cc3)c2)c2ccccc12 | 0
CNC[C@@H]1Oc2ncc(-c3ccc(OC)cc3)cc2C(=O)N([C@H](C)CO)C[C@H]1C | +
C[C@H]1CN([C@@H](C)CO)C(=O)c2cc(C#Cc3ccccn3)cnc2O[C@H]1CN(C)Cc1ccccc1 | 0
COc1cccc(OC)c1C(=O)NCCCO | 0
CCN(CC(=O)Nc1ccc(I)cc1)S(=O)(=O)c1ccc(C)cc1 | 0
SMILES | ID4 binder
C[C@@H]1CN([C@H](C)CO)C(=O)c2cc(-c3cccc(C(=O)N(C)C)c3)cnc2O[C@@H]1CN(C)C | 0
O=C(CS)NCCCCCCNC(=O)[C@@H]1C[C@@H]2C(=O)NCC(=O)N2[C@@H]1c1ccc(O)cc1 | 0
O=C1c2cccc3cccc(c23)N1Cc1ccc(F)cc1Cl | 0
CNC[C@H]1Oc2ncc(C3=CCCC3)cc2C(=O)N([C@H](C)CO)C[C@H]1C | +
C[C@@H]1CN([C@H](C)CO)C(=O)c2cc(-c3cccc(C(=O)N(C)C)c3)cnc2O[C@H]1CN(C)C | +
Cc1sc2nc(SCc3n[nH]c(=S)n3-c3ccccc3)[nH]c(=O)c2c1C | 0
Cc1c(NC(=O)CN(c2ccc3c(c2)OCCO3)S(C)(=O)=O)c(=O)n(-c2ccccc2)n1C | 0
COc1ccc(S(=O)(=O)N[C@@H]2CCCN(Cc3ccc(OCCO)cc3)C2)cc1 | 0
Cc1ccc(-c2nc3cc(Cl)ccc3o2)cc1NC(=O)COc1ccccc1[N+](=O)[O-] | 0
COc1cc(NC(=O)CSc2ncnc3sc4c(c23)CCCC4)cc(OC)c1 | 0
Cc1cc(N(CC(=O)NC2CCCCCC2)S(C)(=O)=O)ccc1Br | 0
COC(=O)c1cn(CCCNC(=O)[C@H](Cc2ccccc2)NS(=O)(=O)c2ccc(C)cc2)nn1 | +
CCOC(=O)c1c(NC(=O)CSc2ccccn2)sc(C)c1C | 0
CNC[C@@H]1Oc2ncc(-c3ccccc3)cc2C(=O)N([C@H](C)CO)C[C@@H]1C | 0
C[C@@H]1CN([C@H](C)CO)C(=O)c2cc(C#Cc3ccccn3)cnc2O[C@@H]1CN(C)Cc1ccccc1 | 0
CC/C=C\C/C=C\C/C=C\CCCCCCCCCC(=O)O | 0
CCCn1c2ccccc2c2nnc(SCC(=O)N3c4ccccc4Sc4ccccc43)nc21 | 0
C[C@H]1CN([C@@H](C)CO)C(=O)c2cc(-c3ccc(C(=O)N(C)C)cc3)cnc2O[C@@H]1CN(C)C | 0
CCn1c(SCC(=O)Nc2ccc(C(N)=O)cc2)nnc1-c1ccco1 | 0
CCN(Cc1ccccc1)C(=O)CSC1=Nc2ccccc2C2=NC(c3ccccc3)C(=O)N12 (stereo unspecified) | 0
Cc1cccc(C(=O)NCc2n[nH]c(=S)n2-c2ccccc2)c1 | +
Cn1c(SCc2nc(-c3cccs3)no2)nnc1-c1ccco1 | +
Cc1sc(NC(=O)c2cc(-c3ccccn3)nc3ccccc23)c(C(=O)NC2CCCCC2)c1C | 0
C[C@@H]1CCCCO[C@H](CN(C)S(=O)(=O)c2cn(C)cn2)[C@@H](C)CN([C@H](C)CO)C(=O)c2cc(NS(C)(=O)=O)ccc2O1 | 0
Cc1cc(C)nc(Nc2n[nH]c(COc3ccccc3)n2)n1 | 0
SMILES | ID4 binder
Cc1cccc(OCC(=O)Nc2cccc(-c3nc4cc(Cl)ccc4o3)c2C)c1 | 0
Cc1cccc(OCC(=O)Nc2ccccc2C(=O)NC2CCCCC2)c1 | 0
Cc1ccc(N2C(=O)C3C4C=CC(CNC(=S)Nc5ccc(Br)cc5)(O4)C3C2=O)cc1 (stereo unspecified) | 0
COc1ccc(NC(=O)CNC(=O)c2ccc(C(C)(C)C)cc2)cc1 | 0
Cn1c(SCc2nc3ccccc3c(=O)[nH]2)nnc1-c1ccco1 | 0
Cn1c(SCC(=O)N2CCN(Cc3ccccc3)CC2)nnc1-c1ccncc1 | +
COC(=O)c1cc(C(=O)NCc2ccccc2OC)cc([N+](=O)[O-])c1 | 0
CCCn1c(SCC(=O)N2CCOCC2)nnc1-c1ccncc1 | 0
O=C(CSc1nc2sccc2c(=O)[nH]1)Nc1ccccc1 | 0
Cc1ccc(C)c(NC(=O)CN(c2cccc(F)c2)S(C)(=O)=O)c1 | 0
CCCn1c2ccccc2c2nnc(SCCN3CCCCC3)nc21 | +
Nc1cc(N)nc(SCc2n[nH]c(=S)n2-c2ccccc2)n1 | 0
COc1ccc(CN(C)C[C@@H]2Oc3ccc(NC(=O)Cc4cn(C)c5ccccc45)cc3C(=O)N([C@H](C)CO)C[C@H]2C)cc1 | 0
COc1ccc(S(=O)(=O)N2CCN(Cc3ccc(OCCO)cc3)CC2)cc1 | +
CCOC(=O)c1ccc(COC(=O)c2ccc3ccccc3c2O)o1 | 0
O=C1c2ccccc2C(=O)N1C[C@@H]1CCCN(Cc2cccc(OCCO)c2)C1 | 0

Assay outcomes deposited in PubChem by Broad Institute.
